In PubChem BioAssay (NCATS):
Records with an inconclusive call do not appear. Unmarked numbers belong to inactive results. Activity calls are given as the source filed them. Calls come from the whole dose curve; as a rule, active = well fitted inhibition curve with a large enough effect; inconclusive = small, poorly fitted or top-dose-only effect; inactive = no such curve, though single readings can be large or run the other way.

Biological target: Retinal dehydrogenase 2 (Homo sapiens) (UniProt O94788)
Experiment: qHTS for Inhibitors of the Aldehyde Dehydrogenase Family (ALDH1A2) Confirmation screens (AID 2061314); note: nearly all actives have a fitted effect of over 65% in size
Details: ALDH1A2 enzyme inhibition qHTS confirmation; series mostly up to 45.9 µM; activity, negative = inhibition: at the top concentration
% is set by controls: 0 for no effect and ±100 for the full control effect; potency is the fitted concentration of half-maximal effect.

Row | Compound | activity, negative = inhibition | outcome | Potency
1 | COc1ccc(S(=O)(=O)NCc2nc3nc(C)cc(C)n3n2)cc1OC | -6.11% | – | –
2 | O=C(NCC(=O)N1CCOCC1)c1cccc(-c2ccc(C(F)(F)F)cc2)c1 | -24% | – | –
3 | Cc1cccc(C(=O)N2CCCC(N3CCN(c4cccc(C(F)(F)F)c4)CC3)C2)c1 (stereo not given) | -4.09% | – | –
4 | Cc1nn(-c2ccc3nncn3n2)c(C)c1CCC(=O)Nc1ccc(OC(F)(F)F)cc1 | – | inactive | –
5 | Cc1cccn2c(=O)c3cc(C#N)c(=O)n(-c4nnc(SCc5ccc(Cl)cc5)s4)c3nc12 | -6.41% | – | –
6 | Cc1nc2c(c(C)c1CCC(=O)Nc1ccc(F)cc1)c(=O)n(C)c(=O)n2C | – | inactive | –
7 | O=C(c1nccc2ccccc12)N1CCc2nc3cc[nH]n3c(=O)c2C1 | 3.35% | – | –
8 | CC(=O)Nc1ccc(S(=O)(=O)N[C@@H]2C=C[C@@H](c3c(C)nn(-c4ccc(C(C)(C)C)cc4)c3C)C2)cc1 | 2.6% | – | –
9 | CCC(=O)N(C1CCOCC1)C1CCN(S(=O)(=O)c2ccc(C(F)(F)F)cc2)CC1 | – | inactive | –
10 | CC(Cn1cncn1)NC(=O)c1cccc(S(=O)(=O)N2CCOCC2)c1 (stereo not given) | – | inactive | –
11 | O=c1cc2nc(-c3ccccc3)nc(SCc3cccc(Br)c3)n2[nH]1 | -3.29% | – | –
12 | COc1cccc(-c2nn(-c3ccccc3)c(OC(C)=O)c2-c2ccc(NC(=O)C3CCCC3)cc2)c1 | -11% | – | –
13 | COc1cccc(-c2ccc(C(=O)N3CCC(N[S+](=O)([O-])CCC(F)(F)F)CC3)cc2)c1 | – | inactive | –
14 | COc1ccccc1-c1[nH]nc2ncc(C(=O)NCCc3ccccn3)nc12 | – | – | 39.8 µM (active)
15 | COc1ccccc1CC(=O)NCc1cccnc1-n1cnc2ccccc21 | -1.72% | – | –
16 | O=C(NCC(=O)N1CCOCC1)c1ccc(-c2cnc3ccccc3c2)cc1 | -4.18% | – | –
17 | Cc1ccc(Cc2nc3ccccc3nc2SCC(=O)Nc2cccc(C(F)(F)F)c2)cc1 | -26.5% | – | –
18 | COc1ccc(NC(=O)c2cc(S(=O)(=O)N3CCOCC3)ccc2OC)cc1 | -27.1% | – | –
19 | COc1ccc(-c2nc(C(=O)Nc3ccc(C(C)=O)cc3)nn2-c2cccc(Cl)c2)cc1 | -13.7% | – | –
20 | CCc1ccc(C(=O)c2cnc3ccc(C)cc3c2S(=O)(=O)c2ccc(OC)cc2)cc1 | -15.4% | – | –

Row | Compound | activity, negative = inhibition | outcome | Potency
21 | O=c1c2cn[nH]c2nc(SCc2cccc(Br)c2)n1-c1ccc(Cl)cc1 | -14.6% | – | –
22 | COCCn1c(SCc2ccccc2F)nc2c([nH]c3ccccc32)c1=O | -23.4% | – | –
23 | Cc1ccc(S(=O)(=O)NC[C@H]2O[C@@H](CC(=O)NCCN3CCOCC3)[C@H](O)[C@@H]2O)cc1 | -15% | – | –
24 | COc1ccc(C(=O)Nc2ccc(-c3cc(C(F)(F)F)nn3-c3ccccc3)cc2)cc1OC | -23.1% | – | –
25 | COc1cc(OC)cc(C(=O)NCCc2csc3nc(-c4ccccc4F)nn23)c1 | -2.68% | – | –
26 | CNC(=O)c1cc(C2CC2)nc2onc(C3CCCN3C(=O)c3cccc(Cl)c3)c12 (stereo not given) | -23.6% | – | –
27 | CCOc1ccc(-c2cc(C(=O)NC(C)c3ccccc3)c3ccccc3n2)cc1 (stereo not given) | – | inactive | –
28 | CC(C)OCCCNC(=O)CN1C(=O)COc2ccc(S(=O)(=O)N3CCOCC3)cc21 | -15% | – | –
29 | COc1ccccc1C(=O)Nc1ccc(-c2cc(C(F)(F)F)nn2-c2ccccc2)cc1 | 1.15% | – | –
30 | COC(=O)c1cc(C)nc2c1c(=O)nc(SCc1cccc(C)c1)n2C1CC1 | -20.4% | – | –
31 | CCOc1ccc(CNC(=O)C2CCCCN2S(=O)(=O)c2ccc(F)cc2)cc1OC (stereo not given) | -15.4% | – | –
32 | O=C(c1n[nH]c2ccccc12)N1CCCC(Cc2noc(-c3cnccn3)n2)C1 (stereo not given) | -14.7% | – | –
33 | Cc1cc(C)n2nc(CNS(=O)(=O)c3ccc(Cl)cc3)nc2n1 | -0.953% | – | –
34 | CCc1ccc(N(CC)C(=O)c2cn(C)c(=O)c3cc(OC)c(OC)cc23)cc1 | -2.63% | – | –
35 | CCOc1ccccc1NC(=O)CN(C)S(=O)(=O)c1ccc(C(=O)N2CCOCC2)s1 | -2.89% | – | –
36 | COCCn1cnnc1CN(C)C(=O)c1ccc2nc(C)cn2c1 | 3.67% | – | –
37 | COc1ccc(CN(C)c2ccc(-c3nc(-c4ccccc4)no3)cc2[N+](=O)[O-])cc1 | -18.2% | – | –
38 | O=S(=O)(NCCn1cc(-c2cncnc2)nn1)c1ccc(Cl)cc1 | – | inactive; activator | –
39 | N#Cc1cc2c(=O)n3ccccc3nc2n(-c2nnc(SCc3ccc(F)cc3)s2)c1=O | -28.4% | – | –
40 | CCc1nn2c(=O)c(S(=O)(=O)Nc3ccc(Br)cc3F)c(C)nc2s1 | -11.6% | – | –
